Compound activity: PubChem, several laboratories
Sampled rows, rich in hits. Any-hit rate of the full collection: about 2.3%.
IDE cell activ – boosts human insulin-degrading enzyme activity in HEK cells. P14735. FAbeta-B cleavage, fluorescence polarization; 0% vehicle, 100% cell-free pure enzyme wells. activation, % at 5.96 µM. 340,000 tested, 0.073% active. AID 493087;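 active = activation above the mean of all tested compounds plus 3 SD, set per screening campaign, cut at about 17% in these data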
Rin1 Abl inh – human Rin1-Abl interaction inhibition | TR-FRET Rin1/Abl binding, biochemical | AID 588664 | inhibition, % at 7.35 µM | 360,000 tested, 0.4% active; in the data active = inhibition above about 5%, passing the limit was not always enough
Rpn11 inh – blocks the human proteasome subunit Rpn11; O00487; human 26S proteasome, Ub4-pepOG fluorescence polarization; 20S core pre-blocked with epoxomicin; inhibition, % at 20 µM; 360,000 tested, 0.59% active; AID 588493;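 active = inhibition at 20 µM, scaled to each plate's controls, above about 33%, limit read from the data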
Calb FLC – affects C. albicans growth with fluconazole; 300,000 tested, 0.57% active; growth inhibition, % (no concentration beside the values); C. albicans CaCi-2 (fluconazole-resistant clinical isolate) + fluconazole, Alamar Blue growth, 48 h;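 active = growth inhibition above about 58% in most replicates, limit read from the data, passing the limit was not always enough; inconclusive = exactly half the replicates above a set limit; inactive = most replicates below a set limit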;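 note: all wells also contain fluconazole at 8 µg/ml as a sub-toxic cotreatment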
TPT1 inhibitor – inhibitors of Candida albicans tRNA 2'-phosphotransferase TPT1. recombinant caTPT1, FP RNA substrate dephosphorylation. 300,000 tested, 0.81% active. inhibition, % at 5 µM;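 active = inhibition above the mean of all tested compounds plus 3 SD, set per screening campaign, cut at about 24% in these data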
IDE inh – cellular human IDE inhibition. HEK cells, FAbetaB cleavage, fluorescence polarization. inhibition, % at 5.59 µM. 320,000 tested, 0.41% active;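 active = percent inhibition above the average of all tested compounds plus 3 SD, set per screening campaign, cut at about 16% in these data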;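 note: IDE supplied by intact live HEK cells; FP after avidin binding of uncleaved biotin substrate so inhibition keeps polarization high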
TPT1 inh confirm – TPT1 (C. albicans) inhibition, confirmation; 2,400 tested, 74% active; AID 2149; recombinant caTPT1, fluorescence polarization, RNase T1 coupled; inhibition, % at 5 µM; shares compounds with TPT1 inhibitor;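 active = inhibition above the primary screen limit, the mean inhibition of all tested compounds plus 3 SD, cut at about 25% in these data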
RNase T1 counter – blocks Aspergillus oryzae RNase T1, a TPT1 counter-screen; 2,400 tested, 83% active; AID 2153; inhibition, % at 5 µM; RNase T1 cleavage, fluorescence polarization, 1536-well; shares compounds with TPT1 inhibitor;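 active = inhibition above the solvent-only control well mean plus 3 SD, limit set per screening run, cut at about 23% in these data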;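 note: inhibitors block cleavage so intact labeled substrate keeps polarization high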
Hits are given with their value; n = inactive; u = inconclusive; x = no result given.

SMILES	IDE cell activ	Rin1 Abl inh	Rpn11 inh	Calb FLC	TPT1 inhibitor	IDE inh	TPT1 inh confirm	RNase T1 counter
Cc1ccc(C(=O)N/C(=C\c2ccc(-c3ccc([N+](=O)[O-])cc3)o2)C(=O)NC2CCS(=O)(=O)C2)cc1 (configuration not stated)	n	n	x	n	47	n	58	71
CCN1C(=O)/C(=C\C=C\c2ccccc2[N+](=O)[O-])SC1=S	n	n	n	x	x	x	x	x
Cc1ccccc1OCC(=O)NCCCNC(=O)c1ccco1	n	n	n	n	n	n	x	x
N#C/C(=C\N1CCN(Cc2ccc3c(c2)OCO3)CC1)c1nc2ccccc2s1	n	n	x	n	52	n	58	66
Cc1cccc(NC(=O)CN2C(=O)N/C(=C/c3ccc(C)s3)C2=O)c1	n	n	x	n	83.3	n	99.9	107.9
COc1cc(C(=O)Oc2ccccc2OC(=O)c2cc(OC)c(OC)c(OC)c2)cc(OC)c1OC	n	n	n	x	x	x	x	x
Cc1cc(C)c(-c2cc(NC(=O)COC(=O)c3ccc(NC(=O)CC#N)cc3)n(-c3ccccc3)n2)cc1C	n	n	n	n	n	n	x	x
COc1ccc(N2CCN(C(=O)c3ccc4c(c3)NC(=O)C(CSCc3ccc(C)cc3)N4)CC2)cc1 (configuration not stated)	x	x	x	n	92	n	n	34
CCN1C[C@@H]2[C@@H]3C(=O)N(C)C(=O)[C@@H]3[C@](CC)(C(=O)OC)N2C1=NCc1ccccc1	n	n	n	x	x	x	x	x
O=C(Nc1ccccc1Cl)C1CC(=O)N(c2ccccc2)C1 (configuration not stated)	x	n	n	n	n	n	x	x
CCCC(=O)N1CCC1(C)C(=O)NS(=O)(=O)c1ccc(C)cc1 (configuration not stated)	x	n	n	x	x	x	x	x
O=c1[nH]c(=O)n(-c2cc(Br)c(O)c(Br)c2)cc1Br	n	n	n	n	n	n	x	x
O=c1c2c3c(sc2ncn1Cc1ccc(F)cc1)CCC3	n	n	n	n	27	n	26	34
CCC(=O)NC(c1cc(Cl)c2cccnc2c1O)C(C)C (configuration not stated)	n	n	n	x	x	n	x	x
O=[N+]([O-])c1ccc(S(=O)(=O)NCC(c2cccnc2)N2CCc3ccccc32)cc1 (configuration not stated)	n	n	n	n	n	n	x	x
O=C(COC(=O)CCS(=O)(=O)c1ccc(Cl)cc1)NCCc1ccc(Cl)cc1Cl	n	n	n	n	n	n	x	x
CCN(CC)S(=O)(=O)c1cccc(NC(=O)COC(=O)CCc2nc3ccccc3s2)c1	n	n	n	n	128	n	n	n
O=[N+]([O-])c1ccc(N2N=C(c3ccco3)CC2c2ccccc2)cc1 (configuration not stated)	n	n	x	n	135.2	21.6	107.1	108.2
Cc1ccc(S(=O)(=O)NCc2ccc(C(=O)N3CCCC3)cc2)cc1	n	n	n	n	33	n	n	n
CCOC(=O)C(=O)N1CCN(c2nc(-c3ccc(Cl)cc3)cs2)CC1	n	n	n	n	n	n	x	x
CCOc1ccc(NC(=O)C2CCCN2S(=O)(=O)c2ccc3c(c2)C(C)(C)C(=O)N3C)cc1 (configuration not stated)	n	n	n	n	n	n	x	x
CC(Oc1cccc(Br)c1)C(=O)NNC(=O)CCS(=O)(=O)c1ccccc1 (configuration not stated)	n	n	n	x	x	n	x	x
Cc1ccc(/C=C/C(=O)c2c(C)cc(C)[nH]c2=O)cc1	n	n	n	n	n	n	x	x
COc1ccc(N2CCN(C(=O)c3ccc4c(c3)NC(=O)C(CSCc3c(F)cccc3Cl)N4)CC2)cc1 (configuration not stated)	x	x	x	n	66	n	n	n
CN(CCCCCCCCCCN(C)C(=O)Oc1cccc([N+](C)(C)C)c1)C(=O)Oc1cccc([N+](C)(C)C)c1	n	n	n	x	n	n	x	x
SMILES	IDE cell activ	Rin1 Abl inh	Rpn11 inh	Calb FLC	TPT1 inhibitor	IDE inh	TPT1 inh confirm	RNase T1 counter
O=C(CNC(=O)c1cccc(F)c1)N/N=C/c1cccs1	n	n	n	n	n	n	x	x
CSc1cccc(NC(=O)NCc2cccc(CNC(=O)Nc3cccc(SC)c3)c2)c1	n	n	n	n	50.6	n	n	n
CCN1CCN(C(=O)CN(CC)S(=O)(=O)c2ccc(F)cc2)CC1	n	n	n	n	n	n	x	x
Cc1ccc(CSCC2Nc3ccc(C(=O)N4CCN(c5cccc(C)c5)C(C)C4)cc3NC2=O)cc1 (configuration not stated)	x	x	x	n	110	n	n	33
CC(=O)Nc1ccc(NC(=O)CSCc2ccccc2Cl)cc1	n	n	n	n	n	n	x	x
OC1=C(O)c2nc3cc(C(F)(F)F)ccc3nc21	n	n	n	n	n	n	x	x
COc1ccc(CCn2c(O)c(C=Nc3cccc(F)c3)c(=O)[nH]c2=O)cc1OC	x	n	n	n	n	n	x	x
O=C(O)C1Nc2ccc(Br)cc2C2C=CCC12 (configuration not stated)	n	6.2	n	n	28.7	n	n	n
COc1ccc2c(c1)C(C)(CCN)C(=O)N2C (configuration not stated)	n	n	n	n	n	n	x	x
O=C(NNCc1ccccc1)c1ccccn1	n	n	n	x	x	x	x	x
CCCC1=[N+](CC(=O)c2ccc(Br)cc2)CCn2cccc21	n	n	x	n	118	n	n	n
COc1ccc(-c2ccc3c(N)c(C(=O)c4ccc(OC)c(OC)c4)sc3n2)cc1	n	n	n	n	53.5	n	59.8	70.2
Cc1ccc(S(=O)(=O)c2cc3c(=O)n4ccccc4nc3n(C3CCCCC3)c2=N)cc1	n	n	n	n	n	n	x	x
CCn1c(C)[n+](CC)c2ccc(S(=O)(=O)N(C)C)cc21	n	n	n	n	n	n	x	x
CC(C)C(C(=O)O)N1C(=O)/C(=C/C=C/c2ccco2)SC1=S (configuration not stated)	n	n	x	n	82.7	n	88.0	64.0
COc1ccc(-c2cnc3c(NC=O)cc(-c4ccccc4OC)cn23)cc1OC	x	n	n	x	x	x	x	x
Cc1cc(N2CCCC2)ccc1NC(=O)COc1ccccc1	n	n	n	x	x	x	x	x
Cc1snc(SCc2cccc(Cl)c2)c1C#N	n	n	n	n	n	n	x	x
COc1cccc(-c2ccc(SCC(=O)NCCc3ccccc3)nn2)c1	n	n	n	n	54.1	n	n	n
Cc1nnc(N/N=C/c2ccco2)n1N	n	n	n	n	70	n	n	n
Cc1cccc(N2CCN(C(=O)c3ccc4c(c3)NC(=O)C(CSCc3ccc(F)cc3)N4)CC2C)c1 (configuration not stated)	x	x	x	n	122	n	62	74
O=C(/C=C/c1cn(CC(O)CN2CCCCCC2)c2ccccc12)c1cccs1 (configuration not stated)	n	n	x	n	56.7	n	67.6	76.3
